We go through 40 compounds from PubChem BioAssay AID624331 (National Center for Advancing Translational Sciences (NCATS), 2012).

The structures appear in SMILES notation. Results filed as inconclusive are left out. Entries that show only a call come without a potency. Active and inactive are the calls of the source. Calls follow the shape of the dose curve; as a rule, active = well fitted activation curve with a large enough effect; inconclusive = small, poorly fitted or top-dose-only effect; inactive = no such curve, though single readings can be large or run the other way.

This test can be described thus: qHTS assay for re-activators of p53 using a Luc reporter: Hit Validation with no p53 Expressed. The note with it: p53-null cells, luciferase reporter counter-screen; series mostly up to 46.1 µM. The procedure, abridged: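 Without p53 expression, cells (1000/well, Opti-MEM + 10% FBS) were exposed 24 h at 37 deg C to compounds in a 1:5 series from 10 mM stock (top 46.1 µM in well). Luminescent signal read 10 min after Amplite addition; actives flag unspecific activation.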
Background: Quantitative high-throughput screening tests each substance at several concentrations.
For `CCCCCCC1CC(/C(C)=N\NC(N)=O)OC1=O` (stereo not given), the Potency result was “inactive”.

Turning to `O=C(Nc1ccc(Br)cn1)c1cccc(-c2cc3ccccc3oc2=O)c1`, the Potency result was “inactive”.

As for `Cc1cc(NC(=O)c2c(F)c(F)c(F)c(F)c2F)no1`, the Potency result was “inactive”.

As to `O=C1/C(=C/c2ccco2)SC(=S)N1CCC(=O)N1CCCCC1CCO` (stereo not given), the Potency result was “inactive”.

With `O=c1c2ccccc2oc2ccc(-c3ccc4cc[nH]c4c3)cc12`, the Potency entry was “inactive”.

As to `CCC(Sc1nc2ccccc2c(=O)n1CCN1CCOCC1)C(=O)NCc1cccnc1` (stereo not given), the Potency result is “inactive”.

As for `O=C(c1cccs1)c1coc2ccc(O)cc12`, the Potency result was “inactive”.

With `CCCCc1ccc(NC(=S)Nc2ccc(Nc3ccc(OC)cc3)cc2)cc1`, the Potency result was “inactive”.

For the compound `CC1Cc2ccccc2N1C(=O)COC(=O)C1(c2ccccc2F)CCCC1` (stereo not given), the Potency entry was “inactive”.

As for `CSC1=NCCN1C(=O)c1ccc(Br)o1`, the Potency entry was “inactive”.

As for `COc1ccccc1Oc1c(C)oc2c(CN(C)C)c(O)ccc2c1=O`, the Potency result was “inactive”.

With `C/C(=N\NC(=O)c1cccs1)C(C)(C)C`, the Potency entry was “inactive”.

On to `N#C/C(=C\c1ccc(OCc2ccc(Br)cc2)cc1)C(=O)Nc1cccc(C(=O)O)c1`, for which the Potency entry was “inactive”.

On to `O=C(Nc1ccccc1Cl)c1ccc2c(=O)n3c(nc2c1)CCC3`, for which the Potency result was “inactive”.

Consider `Cc1cc(C(=O)NC2CCCCC2)c(C)n1-c1ccc(F)cc1`, for which the Potency result was “inactive”.

For `Cc1cc(F)ccc1NC(=O)Nc1ccc2c(c1)OCO2`, the Potency entry is “inactive”.

Consider `Cc1cc(C(=O)COC(=O)c2cccc(O)c2)c(C)n1C1CC1`, for which the Potency result was “inactive”.

Consider `CC(C)(C)c1ccc(/C=N/Nc2ccc(C(=O)O)cc2)cc1`, for which the Potency entry was “inactive”.

For the compound `COc1ccc(-c2cc3ccc(F)cc3cn2)cc1`, the Potency result is “inactive”.

Take `COc1ccc(CCC(=O)Nc2ccc(-c3noc(-c4ccc(OC)c(OC)c4)n3)cc2)cc1`: the Potency entry is “inactive”.

Turning to `CC1(C)CC(=O)CC(=O)/C1=N\Nc1c(Cl)cc(Cl)cc1Cl`, the Potency result was “inactive”.

On to `CC(C)N1CCc2c(sc(NC(=S)NC(=O)c3ccccc3)c2C#N)C1`, for which the Potency entry was “inactive”.

As for `COc1ccc(-c2nc(-c3ccc(NC(=O)c4ccncc4)cc3)no2)cc1OC`, the Potency entry is “inactive”.

With `COc1cccc(/C=N/Nc2cc(-n3nc(C)cc3-c3ccccc3)ncn2)c1O`, the Potency result is “inactive”.

For the compound `O=C(/C=C/c1ccc([N+](=O)[O-])s1)N1CCCCC1`, the Potency result is “inactive”.

Take `Cc1ccc(C(=O)Nc2nnc(SCC(=O)N3CCCc4ccccc43)s2)cc1`: the Potency result is “inactive”.

Take `COc1ccc([N+](=O)[O-])cc1NC(=O)C1CCCCC1C(=O)O` (stereo not given): the Potency entry was “inactive”.

As for `O=C(Nc1ccc(Cl)cc1Cl)c1ccc2c(c1)OCCO2`, the Potency result is “inactive”.

As for `COc1ccc(CNc2nc(-c3ccccc3)nn2C(=O)c2ccc([N+](=O)[O-])cc2)cc1`, the Potency entry is “inactive”.

Take `COCCn1c(C)cc(C(=O)COc2ccc(N(C)S(=O)(=O)c3ccc(C)cc3)cc2)c1C`: the Potency entry was “inactive”.

Consider `Cc1cccc(C)c1Nc1c(-c2ccccn2)nc2ccccn12`, for which the Potency entry was “inactive”.

Regarding `Cc1ccc(C2=CC(c3ccc(N(C)C)cc3)n3nnnc3N2)cc1` (stereo not given), the Potency entry was “inactive”.

As for `c1ccc(-c2cn3c(n2)SCC3)cc1`, the Potency entry is “inactive”.

For `COc1ccc2cc(C3(C)NC(=O)N(CC(=O)Nc4c(C)n(C)n(-c5ccccc5)c4=O)C3=O)ccc2c1` (stereo not given), the Potency result was “inactive”.

On to `Cc1ccc(C)c(C(=O)COC(=O)c2n[nH]c3ccccc23)c1`, for which the Potency result was “inactive”.

For `Cc1ccc(NC(=O)NC(=O)CN2CCC(C(N)=O)CC2)c(C)c1`, the Potency result was “inactive”.

For the compound `CCOc1ccc(C(O)Cc2nc3ccccc3n2C)cc1` (stereo not given), the Potency entry is “inactive”.

With `O=C(CC(Nc1ccc(F)cc1)C(=O)OCC(=O)c1cccs1)c1ccccc1` (stereo not given), the Potency result is “inactive”.

As to `COc1ccc(N(C(=O)Nc2ccc(Cl)cc2)C2=NCCC2)cc1`, the Potency result is “inactive”.

As for `O=C(NNC(=S)NC1CCCCC1)c1cccs1`, the Potency result is “inactive”.
